# In the supplement of paper PMC11738630:
# Test system: Salmonella enterica serovar Typhimurium 14028s
# Assay: approximate change in surviving CFU after surface colonization relative to water-only control (log10 CFU/mL change); higher = more surviving bacteria (less inhibition of surface colonization)
# Conditions: not stated (Biolog proprietary concentration), surface: plastic 96-well plate, 20-24 h at 25 °C
structure (smiles),measurement,setting,value
CCCCCCCCCC(=O)O [Capric Acid],approximate change in surviving CFU (log10),"Biolog plate: PM2, Biolog well: E1",-0.88
O=C(O)c1ccc(O)cc1 [4-Hydroxy Benzoic Acid],approximate change in surviving CFU (log10),"Biolog plate: PM2, Biolog well: E7",-0.58
C[C@@H](O)CC(=O)O [b-Hydroxy Butyric Acid],approximate change in surviving CFU (log10),"Biolog plate: PM2, Biolog well: E8",-0.215
O=C(O)[C@]1(O)C[C@@H](O)[C@@H](O)[C@H](O)C1 [Quinic Acid],approximate change in surviving CFU (log10),"Biolog plate: PM2, Biolog well: F6",1.09
"O=C1O[C@H](CO)[C@@H](O)[C@H]1O [D-Ribono-1,4-Lactone]",approximate change in surviving CFU (log10),"Biolog plate: PM2, Biolog well: F7",0.944
NC(=O)CCC(=O)O [Succinamic Acid],approximate change in surviving CFU (log10),"Biolog plate: PM2, Biolog well: F10",0.73
O=C(O)[C@H](O)[C@@H](O)C(=O)O [L-Tartaric Acid],approximate change in surviving CFU (log10),"Biolog plate: PM2, Biolog well: F12",0.687
"C[N+](C)(C)CC(O)CC(=O)[O-] (racemic) [D,L-Carnitine]",approximate change in surviving CFU (log10),"Biolog plate: PM2, Biolog well: H5",0.365
O=NO [Nitrite],approximate change in surviving CFU (log10),"Biolog plate: PM3, Biolog well: A3",0.966
NC(=O)NC(N)=O [Biuret],approximate change in surviving CFU (log10),"Biolog plate: PM3, Biolog well: A6",-0.258
N[C@@H](CS)C(=O)O [L-Cysteine],approximate change in surviving CFU (log10),"Biolog plate: PM3, Biolog well: A11",0.88
NC(=O)C[C@@H](N)C(=O)O [D-Asparagine],approximate change in surviving CFU (log10),"Biolog plate: PM3, Biolog well: C4",0.644
CC(C)[C@@H](N)C(=O)O [D-Valine],approximate change in surviving CFU (log10),"Biolog plate: PM3, Biolog well: C9",-0.172
NCCc1ccccc1 [B-Phenylethyl-amine],approximate change in surviving CFU (log10),"Biolog plate: PM3, Biolog well: E2",-0.129
NC=O [Formamide],approximate change in surviving CFU (log10),"Biolog plate: PM3, Biolog well: E5",-0.708
O=c1cc[nH]c(=O)[nH]1 [Uracil],approximate change in surviving CFU (log10),"Biolog plate: PM3, Biolog well: F10",1.14
O=c1[nH]c(=O)c2nc[nH]c2[nH]1 [Xanthine],approximate change in surviving CFU (log10),"Biolog plate: PM3, Biolog well: G1",0.408
OC[C@H]1O[C@@H](n2cnc3c(O)nc(O)nc32)[C@H](O)[C@@H]1O [Xanthosine],approximate change in surviving CFU (log10),"Biolog plate: PM3, Biolog well: G2",0.751
O=C1NC(=O)C(=O)N1 [Parabanic Acid],approximate change in surviving CFU (log10),"Biolog plate: PM3, Biolog well: G6",-2.58e-05
"CCC(N)C(=O)O (racemic) [D,L-a-Amino-N-Butyric Acid]",approximate change in surviving CFU (log10),"Biolog plate: PM3, Biolog well: G7",-0.644
CSCC[C@H](N)C(=O)N[C@@H](C)C(=O)O,approximate change in surviving CFU (log10),"Biolog plate: PM3, Biolog well: H12",0.0214
OC[C@@H](O)[C@H](O)[C@H](O)[C@@H](O)CO [Dulcitol],approximate change in surviving CFU (log10),"Biolog plate: PM1, Biolog well: A12",1.03
CCC(=O)C(=O)O [a-Keto-Butyric Acid],approximate change in surviving CFU (log10),"Biolog plate: PM1, Biolog well: D7",0.172
CCC(=O)O [Propionic Acid],approximate change in surviving CFU (log10),"Biolog plate: PM1, Biolog well: F7",-0.987
O=C(O)CC(CC(=O)O)C(=O)O [Tricarballylic Acid],approximate change in surviving CFU (log10),"Biolog plate: PM1, Biolog well: G2",1.05
O=C(O)Cc1cccc(O)c1 [m-Hydroxy Phenyl Acetic Acid],approximate change in surviving CFU (log10),"Biolog plate: PM1, Biolog well: H3",-1.31
CC(=O)C(=O)O [Pyruvic Acid],approximate change in surviving CFU (log10),"Biolog plate: PM1, Biolog well: H8",-0.494
NCCO [2-Aminoethanol],approximate change in surviving CFU (log10),"Biolog plate: PM1, Biolog well: H12",0.365
CC(=O)N[C@H]1[C@H]([C@H](O)[C@H](O)CO)OC(O)(C(=O)O)C[C@@H]1O (some centres not stated) [N-Acetyl-Neuraminic Acid],approximate change in surviving CFU (log10),"Biolog plate: PM2, Biolog well: B2",1.09
OC[C@@H](O)C(O)[C@H](O)CO [D-Arabitol],approximate change in surviving CFU (log10),"Biolog plate: PM2, Biolog well: B6",1.37
OC[C@@H](O)[C@@H](O[C@H]1O[C@H](CO)[C@@H](O)[C@H](O)[C@H]1O)[C@H](O)[C@@H](O)CO [Maltitol],approximate change in surviving CFU (log10),"Biolog plate: PM2, Biolog well: C5",1.37
CO[C@@H]1O[C@H](CO)[C@@H](O)[C@H](O)[C@H]1O [b-Methyl-D-Glucoside],approximate change in surviving CFU (log10),"Biolog plate: PM2, Biolog well: C7",1.33
CO[C@H]1O[C@H](CO)[C@@H](O)[C@H](O)[C@@H]1O [a-Methyl-D-Mannoside],approximate change in surviving CFU (log10),"Biolog plate: PM2, Biolog well: C10",0.0215
O=C(CO)[C@@H](O[C@H]1O[C@H](CO)[C@@H](O)[C@H](O)[C@H]1O)[C@H](O)[C@H](O)CO [Turanose],approximate change in surviving CFU (log10),"Biolog plate: PM2, Biolog well: D7",0.88
CCCCCC(=O)O [Caproic Acid],approximate change in surviving CFU (log10),"Biolog plate: PM2, Biolog well: E2",-0.859
C=C(CC(=O)O)C(=O)O [Itaconic Acid],approximate change in surviving CFU (log10),"Biolog plate: PM2, Biolog well: E11",-3.95
O=C(O)[C@H](O)[C@@H](O)[C@H](O)[C@H](O)CO[C@H]1O[C@H](CO)[C@H](O)[C@H](O)[C@H]1O [Melibionic Acid],approximate change in surviving CFU (log10),"Biolog plate: PM2, Biolog well: F3",0.3
O=C(O)[C@@H](O)[C@H](O)C(=O)O [D-Tartaric Acid],approximate change in surviving CFU (log10),"Biolog plate: PM2, Biolog well: F11",0.944
O=C(O)[C@@H]1C[C@@H](O)CN1 [Hydroxy-L-Proline],approximate change in surviving CFU (log10),"Biolog plate: PM2, Biolog well: G8",0.622
CC(=O)C(C)O (configuration not stated) [3-Hydroxy-2-Butanone],approximate change in surviving CFU (log10),"Biolog plate: PM2, Biolog well: H12",-0.15
O=[N+]([O-])O [Nitrate],approximate change in surviving CFU (log10),"Biolog plate: PM3, Biolog well: A4",0.665
NC(N)=O,approximate change in surviving CFU (log10),"Biolog plate: PM3, Biolog well: A5",0.429
NCCCC[C@@H](N)C(=O)O [D-Lysine],approximate change in surviving CFU (log10),"Biolog plate: PM3, Biolog well: C7",-0.107
NC(=O)NCCC[C@H](N)C(=O)O [L-Citrulline],approximate change in surviving CFU (log10),"Biolog plate: PM3, Biolog well: C10",0.665
CCCCCN [N-Amylamine],approximate change in surviving CFU (log10),"Biolog plate: PM3, Biolog well: D6",-0.708
CCCCN [N-Butylamine],approximate change in surviving CFU (log10),"Biolog plate: PM3, Biolog well: D7",-2.12
CCN [Ethylamine],approximate change in surviving CFU (log10),"Biolog plate: PM3, Biolog well: D8",-1.89
